# Sampled rows, rich in hits. Any-hit rate of the full collection: about 3.3%.
# KCC2 mod = KCC2 cotransporter modulators, thallium flux, primary screen, cell-based, HEK293 KCC2, FluoZin-2 fluorescence, MLSMR | Solute carrier family 12 member 5 (Homo sapiens), Q9H2X9 | KCC2 cells, thallium flux FluoZin-2 fluorescence | B-score of Tl+ flux slope (higher = more flux/activation; lower = inhibition) at 10 µM | 2.2% of 190,000 active | AID 1456, 2008;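 active = thallium flux slope and its plate-corrected score both differing from the plate sample mean at a set confidence after two filtering rounds, in either direction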;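 also: slope of fluorescence scaled to starting intensity during 10 to 20 s after thallium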
# Calb FLC = C. albicans growth inhibition with fluconazole, primary screen, CaCi-2 strain, Alamar Blue fluorescence | C. albicans CaCi-2 (fluconazole-resistant clinical isolate) + fluconazole, 48 h | growth inhibition, % (concentration not given with the values) | 0.57% of 300,000 active;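 active = growth inhibition above about 58% in most replicates, limit read from the data, passing the limit was not always enough; inconclusive = exactly half the replicates above a set limit; inactive = most replicates below a set limit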;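 also: all wells also contain fluconazole at 8 µg/ml as a sub-toxic cotreatment; 0% = median of DMSO wells and 100% = median of geldanamycin control wells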
# H9c2 protect = cardioprotection against H2O2-induced cell death, primary screen, uHTS, H9c2 cells, ATPLite luminescence; protection from H2O2 cell death, % at 20 µM; 0.63% of 360,000 active; H9c2 cardiomyocytes, H2O2 injury protection, 2 h;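 active = compounds giving at least 50% protection of heart cells from peroxide-induced death in the single-dose screen, raw or plate-pattern-corrected value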;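 also: 0% = DMSO wells with peroxide and 100% = DMSO wells without peroxide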
# Efflux pump mplx = inhibitors of Candida efflux pumps in yeast, primary screen, S. cerevisiae, Nile Red, multiplex | inhibition, % at 10 µM | S. cerevisiae Candida pump triplex | 0.44% of 330,000 active;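 active = plate passing quality check with inhibition over a set limit, or well fluorescence over plate mean plus 4 SD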;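 also: Nile Red retained in pooled yeast measured as flow cytometry median fluorescence; 0% = buffer negative control and 100% = Enniatin B positive control; higher means more Nile Red kept so more efflux inhibition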
# PHOSPHO1 inh = PubChem AID 1565; Phosphoethanolamine/phosphocholine phosphatase (Homo sapiens), Q8TCT1; recombinant PHOSPHO1, absorbance phosphatase assay; inhibition, % at 13.3 µM; 1.1% of 290,000 active; in the data active = inhibition above about 60%
# Target sequence (Q8TCT1 whole entry, looked up): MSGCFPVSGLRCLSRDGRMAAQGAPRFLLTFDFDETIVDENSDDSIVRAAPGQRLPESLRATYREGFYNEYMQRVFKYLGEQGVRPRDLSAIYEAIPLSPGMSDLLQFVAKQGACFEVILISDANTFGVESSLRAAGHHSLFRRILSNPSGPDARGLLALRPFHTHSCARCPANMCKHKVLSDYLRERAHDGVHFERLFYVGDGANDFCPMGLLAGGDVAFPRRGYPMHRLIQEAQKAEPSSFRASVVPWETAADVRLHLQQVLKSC
# The depositor's hits bear a star; ? = inconclusive; · = not tested or not shown.
SMILES,KCC2 mod,Calb FLC,H9c2 protect,Efflux pump mplx,PHOSPHO1 inh
O=C(Nc1nc2c(F)cccc2s1)C1CC1,·,-16,-11,0,41
O=C(CCc1ccccc1)Nc1ccc2c(c1)C(=O)OC2,·,3,4,0,·
O=C1CCCCN1CCC(=O)N1CCCC(N2CCN(c3ccccc3)CC2)C1 (configuration not stated),·,4,12,0,75*
Cc1nc(NC(=O)c2cnccn2)ccc1Br,·,2,-11,0,25
CC1CCCCC1NC(=O)CCCCCn1c(=S)[nH]c2ccccc2c1=O (configuration not stated),2.3,12,2,0,63*
COc1ccc(/C=N/NC(=O)c2nn(-c3ccc(Cl)cc3)c(=O)c3c(N)scc23)cc1,-0.6,35,0,0,100*
CCOC(=O)Cn1ccc(-c2ccccc2)c(C#N)c1=O,-1.6,0,-15,0,37
COc1cccc(-c2n[nH]c(=S)n2Cc2ccco2)c1OC,1.3,9,-1,0,56
CC(C)(C)[C@@H]1COC(=O)[C@@H](Cc2ccc(F)cc2)C/C=C\C[C@H](CC(=O)N(CCO)Cc2ccccc2)C(=O)N1,·,·,1,0,·
COc1ccccc1NC(=O)c1cc(-c2cc(OC)c(OC)c(OC)c2)nc2ccccc12,·,-4,66*,0,-57
O=c1cc(-c2cccnc2)oc2c1ccc1ccccc12,-1.6,6,76*,0,35
COc1cc(-c2nn3c(COc4ccccc4)nnc3s2)cc(OC)c1OC,0.6,-21,15,0,74*
O=S(=O)(/N=C(/Sc1ccccc1)c1ccccc1)c1ccccc1,0.17,-2,52*,0,100*
CC(C)=C1C(=O)NN(c2ccc(F)c(Cl)c2)C1=O,-0.0056,101*,0,1,31
COc1ccc(-n2c(SCCNCCO)nc3sc4c(c3c2=O)CCCC4)cc1,·,9,5,0,18
Cc1cc(C)n2cc(CSc3nnc(N)s3)nc2n1,1.7,5,0,0,71*
Fc1ccc(NC(=S)N2CCCc3ccccc32)cc1,·,-17,-6,0,95*
CN(C)S(=O)(=O)c1ccc(C(=O)Nc2nnc(-c3ccc4c(c3)CCCC4)o2)cc1,8.1*,30,8,0,34
COCCNC(=S)Nc1ccc2nsnc2c1,0.27,32,2,0,-6
Cc1ccc(OCC(=O)N(C)C2CCCCC2)c([N+](=O)[O-])n1,·,·,-3,0,·
COc1cc(S(=O)(=O)N2CCOCC2)ccc1NC(=O)CSc1nnc(N)s1,0.12,-5,11,0,65*
CC1(C(=O)NS(=O)(=O)c2ccc(C#N)cc2)CCN1C(=O)Cc1cccc2ccccc12 (configuration not stated),·,·,0,·,·
CN(C)/C=C1\NC(=S)N(c2ccccc2)C1=O,1,-18,2,0,-11
CCC(=O)Nc1nnc(-c2ccccn2)o1,0.78,-3,-2,0,-4
Cc1cc(C)c2nc(NC(=O)c3cc(C)on3)sc2c1,39*,0,10,0,9
SMILES,KCC2 mod,Calb FLC,H9c2 protect,Efflux pump mplx,PHOSPHO1 inh
NC(=O)c1c(NC(=O)Cn2nc(C(=O)O)c3ccccc3c2=O)sc2c1CCC2,-1.4,-4,54*,0,10
Oc1ccc(CN2CCN(Cc3ccccc3)CC2)c2cccnc12,-0.41,60*,40,0,·
COC(=O)c1[nH]c2ccccc2c1NC(=O)c1c(F)cccc1F,0.86,2,3,0,16
CCc1nnc(NC(=O)CN2C(=O)CCC2=O)s1,-0.021,-1,8,1,-11
CCC(C(=O)NC(C)CCc1ccccc1)n1nc(C)n2c(cc3occc32)c1=O (configuration not stated),-5.5*,-2,-4,0,29
COc1ccc(/C=C/C(=O)c2ccc([N+](=O)[O-])o2)cc1OC,·,0,·,·,·
COc1cc(/C=C2\SC(N)=NC2=O)ccc1OCC(=O)Nc1ccccc1C,·,·,54*,0,·
CNCCNC[C@H](Cc1cccc2ccccc12)NCCc1ccccc1,·,·,9,0,·
Cc1ccccc1C(=O)NC(=S)NCCc1ccccc1,8.3*,10,-11,1,-7

# Source: PubChem
